Measurements taken from the supplement of paper PMC10981050.
Counter-ions that a name gives are not always drawn.

The compounds below were run on MARIMO (assay: cell viability relative to vehicle control; higher = less cytotoxic). Settings: 10 µM; SRSF2 genotype: SRSF2 wt/wt.
Procedure, shortened: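 Each screen used CRISPR-edited mutant and wild-type clones from four leukaemia lines. Compounds were acoustically dispensed at a single 10 µM dose, and CellTiter-Glo luminescence was read after 48 h with the supernatant first removed. Viability was analysed in Genedata Screener and given as percent of the on-plate vehicle control.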
Work on `CC(C)NCC(O)COc1ccc(CCOCC2CC2)cc1` (centres undefined) [Betaxolol hydrochloride (Betoptic)] yielded a cell viability of 107%.
Compound `c1ccc2[nH]c(-c3cscn3)nc2c1` [Thiabendazole] has a cell viability of 103%.
In the case of `Cc1c[nH]c(C=C2C(=O)Nc3ccccc32)c1CCC(=O)O`, the cell viability is reported as 92.2%.
`C[C@H](NC(=O)CCc1nc2ccccc2c(=O)[nH]1)c1ccccc1` was tested, and the cell viability was 100%.
With `C=CC(=O)N1C[C@H](Nc2ncnc3[nH]ccc23)CC[C@@H]1C` the cell viability was 97.7%.
`CC(=O)Nc1ccc(C(=O)Nc2ccccc2N)cc1` [CI994 (Tacedinaline)] gave a cell viability of 41.3%.
Work on `N#Cc1c(NC(=O)c2cccc3ccccc23)sc2c1CCCC2` [JNK inhibitor IX] yielded a cell viability of 9.03%.
`CNC(=O)c1cc(COc2nnc(Nc3ccc(Cl)cc3)c3ccoc23)ccn1` [Telatinib (BAY 57-9352)] gave a cell viability of 106%.
Compound `Cn1c(N2CCCCS2(=O)=O)nc(C(=O)NCc2ccc(F)cc2)c(O)c1=O` has a cell viability of 115%.
Work on `CCC[C@@H]1C[C@@H](C(=O)N[C@@H]([C@H]2O[C@H](SC)[C@H](O)[C@@H](O)[C@H]2O)[C@H](C)Cl)N(C)C1` [Clindamycin HCl] yielded a cell viability of 99.9%.
In the case of `COCCNC(=O)Nc1ccc2nc(-c3cccs3)c(-c3cccs3)nc2c1` [ACSS2 inhibitor], the cell viability is reported as 97.7%.
For `CC(C)=CCCC(C)(O)C1CCC2(C)C1C(O)CC1C3(C)CCC(O)C(C)(C)C3C(OC3OC(CO)C(O)C(O)C3OC3OC(C)C(O)C(O)C3O)CC12C` [(20S)Ginsenoside Rg2], the cell viability was 108%.
`COC1C(O)C(O)C(O)C(O)C1O` (centres undefined) [Sequoyitol] gave a cell viability of 99.1%.
`CO[C@H]1C[C@H](O[C@H]2[C@H](C)O[C@@H](O[C@@H]3/C(C)=C/C[C@@H]4C[C@@H](C[C@]5(C=C[C@H](C)[C@@H](C6CCCCC6)O5)O4)OC(=O)[C@@H]4C=C(C)[C@@H](O)[C@H]5OC/C(=C\C=C\[C@@H]3C)[C@]54O)C[C@@H]2OC)O[C@@H](C)[C@@H]1O` [Doramectin] showed a cell viability of 29.4%.
`C[C@H](CCC(=O)O)[C@H]1CC[C@H]2[C@@H]3[C@@H](O)C[C@@H]4C[C@H](O)CC[C@]4(C)[C@H]3CC[C@]12C` [Ursodiol (Actigal Urso)] was tested, and the cell viability was 98.9%.
`C/C=C(\C)C(=O)OC1c2c(ccc3ccc(=O)oc23)OC(C)(C)C1OC(=O)/C(C)=C/C` (centres undefined) [Praeruptorin B] was tested, and the cell viability was 111%.
`COc1cc([C@@H]2Oc3cc([C@H]4Oc5cc(O)cc(O)c5C(=O)[C@@H]4O)ccc3O[C@H]2CO)ccc1O` [Silymarin (Silybin B)] was tested, and the cell viability was 108%.
`CCOC(=O)C1=C(COCCN)NC(C)=C(C(=O)OC)[C@@H]1c1ccccc1Cl` [Levamlodipine] was tested, and the cell viability was 75%.
Work on `CC1(C)CC[C@]2(C(=O)O)CC[C@]3(C)C(=CC[C@@H]4[C@@]5(C)CC[C@H](O)[C@@](C)(CO)[C@@H]5CC[C@]43C)[C@@H]2C1` [Hederagenin] yielded a cell viability of 112%.
Compound `O=C(O)[C@]1(Cc2cccc(Nc3nccs3)n2)CC[C@@H](Oc2cccc(Cl)c2F)CC1` has a cell viability of 68.2%.
With `O=C(Oc1cccc(F)c1OC(=O)c1cccc(O)c1)c1cccc(O)c1` the cell viability was 88.4%.
With `C[C@@H](O)[C@H]1C(=O)N2C(C(=O)O)=C(S[C@@H]3CN[C@H](C(=O)N(C)C)C3)[C@H](C)[C@H]12` [Meropenem] the cell viability was 96.9%.
Work on `CC(C)=CCC/C(C)=C/Cc1c(O)c(CC=C(C)C)c2c(c1O)C(=O)C1=C[C@@H]3C[C@H]4C(C)(C)O[C@@](C/C=C(/C)C(=O)O)(C3=O)[C@@]14O2` [Gambogenic acid] yielded a cell viability of 0.68%.
With `CO[C@H]1C(=O)[C@]2(C)[C@@H](OC)C[C@H]3OC[C@@]3(OC(C)=O)[C@H]2[C@H](OC(=O)c2ccccc2)[C@]2(O)C[C@H](OC(=O)[C@H](O)[C@@H](NC(=O)OC(C)(C)C)c3ccccc3)C(C)=C1C2(C)C` [Cabazitaxel (Jevtana)] the cell viability was 5.43%.
Work on `O=C(CCc1ccc(O)cc1)c1c(O)cc(O)cc1O` [Phloretin] yielded a cell viability of 90.2%.
For `CCCCCCCCCCCCc1ccc(S(=O)(=O)Nc2nncs2)cc1`, the cell viability was 109%.
Compound `COc1cccc2cc(-c3nc([C@H]4CC[C@H](C(=O)O)CC4)n4ncnc(N)c34)[nH]c12` has a cell viability of 47.1%.
Compound `COc1ccc(C[C@H](N)C(=O)N[C@H]2[C@@H](O)[C@H](n3cnc4c(N(C)C)ncnc43)O[C@@H]2CO)cc1` [Puromycin 2HCl] has a cell viability of 0.77%.
`COc1cc(-c2oc3cc(O)cc(O)c3c(=O)c2O[C@@H]2O[C@H](CO[C@@H]3O[C@@H](C)[C@H](O)[C@@H](O)[C@H]3O)[C@@H](O)[C@H](O)[C@H]2O)ccc1O` [Narcissoside] showed a cell viability of 103%.
`C[C@]12CC[C@@H]3c4ccc(OC(=O)c5ccccc5)cc4CC[C@H]3[C@@H]1CC[C@@H]2O` [Estradiol Benzoate] was tested, and the cell viability was 35.6%.
`CCCC(=O)NCCc1csc(-c2ccc(Cl)cc2)n1` [Azoramide] showed a cell viability of 83.8%.
`C=C[C@]1(C)C[C@@H](OC(=O)CS[C@@H]2C[C@H]3CC[C@@H](C2)N3C)[C@]2(C)[C@H](C)CC[C@]3(CCC(=O)[C@H]32)[C@@H](C)[C@@H]1O` [Retapamulin] was tested, and the cell viability was 84.6%.
Compound `Cc1cnc(C(=O)O)c[n+]1[O-]` [Acipimox] has a cell viability of 100%.
In the case of `CC(=O)Nc1cccc(-n2c(=O)n(C3CC3)c(=O)c3c(Nc4ccc(I)cc4F)n(C)c(=O)c(C)c32)c1`, the cell viability is reported as 38.5%.
For `CCN(CC)CC(=O)Nc1c(C)cccc1C` [Lidocaine (Alphacaine)], the cell viability was 108%.
Compound `Cc1nc(Nc2n[nH]c3c2CN(C(=O)N[C@H](CN(C)C)c2ccccc2)C3(C)C)c2sccc2n1` has a cell viability of 3.34%.
For `Cc1ccccc1C(=O)Nc1ccc(C(=O)N2CCCC(N(C)C)c3ccccc32)cc1` (centres undefined) [Mozavaptan], the cell viability was 93.2%.
Work on `NS(=O)(=O)c1cc2c(cc1Cl)N=CNS2(=O)=O` [Chlorothiazide] yielded a cell viability of 105%.
`CCCn1/c(=N/C(=O)c2cccc(C(N)=O)c2)[nH]c2ccccc21` [Takinib] gave a cell viability of 103%.
